The nature of assay [1]: qHTS assay to identify small molecule agonists of the hypoxia (HIF-1) signaling pathway - cell viability counter screen (AID 1224844; calls by dose curve; also: nearly all actives have a fitted effect of over 50% in size; also: potency is read from the fitted curve at half-maximal effect). In a few lines: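 Cells (HRE-bla ME-180, 2,000 per well) sat 5 hrs at 37C, got compound for 17 hrs, were read for CCF4-AM FRET, and were finally lysed with CellTiter-Glo for a 30 min room-temperature luminescence read.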
Assay [2] is described as follows: qHTS assay to identify small molecule agonists of H2AX (AID 1224845; active = well fitted activation curve with a large enough effect in the signal ratio in the repeat runs, not every such curve was filed as active; the % refers to the signal ratio). In a few lines:
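Wild-type CHO-K1 cells, plated overnight, exposed 3hr at 37C to 15 concentrations (0.76% DMSO final). Lysed, then HTRF anti-pH2AX (S139) cryptate and anti-H2AX-d2 antibodies, 24 hr room temperature; 665/620 nm emission read.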

A short description of assay [3]: qHTS assay to identify small molecule agonists of H2AX - cell viability counter screen (AID 1224847; calls by dose curve; also: nearly all actives have a fitted effect of over 30% in size; also: potency is read from the fitted curve at half-maximal effect). In a few lines: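 For this counter screen, overnight-attached CHO-K1 cells received test compounds (15 concentrations, 0.76% DMSO final); 3 hr later at 37C, CellTiter-Glo reagent was added and luminescence recorded after 30 min at room temperature.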
A general note: Quantitative high-throughput screening tests each substance at several concentrations.

A short description of assay [4]: qHTS RealTime-Glo MT Cell Viability Assay in HepG2 cells - 24 hour (AID 1224867). Also: nearly all actives have a fitted effect of over 50% in size. Also: potency is read from the fitted curve at half-maximal effect. The gist of the method: (§1)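 Luminescence read-out: viable HepG2 cells reduce a prosubstrate to a NanoLuc substrate, giving a signal proportional to live cell number. Reads taken at 0, 8, 16, 24, 32 and 40 h of compound exposure at 37 C.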
Assay [5] is described as follows: qHTS RealTime-Glo MT Cell Viability Assay in HEK293 cells - 32 hour (AID 1224868). Also: nearly all actives have a fitted effect of over 50% in size. Also: potency is read from the fitted curve at half-maximal effect. In a few lines:
(§2)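 Nonlytic real-time viability readout: viable cells convert prosubstrate to NanoLuc substrate, giving luminescence proportional to live cell number. HEK293, 600 cells/well, compound added after 5 h, continuous culture at 37 C.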

The nature of assay [6]: qHTS RealTime-Glo MT Cell Viability Assay in HepG2 cells - 40 hour (AID 1224870). Also: nearly all actives have a fitted effect of over 50% in size. The gist of the method:
(§3)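 HepG2 cells (600/well) mixed with RealTime-Glo MT reagent, settled 5 h at 37 C/5% CO2 before compound addition. Nonlytic NanoLuc luminescence from viable-cell prosubstrate reduction read repeatedly during 40 h treatment at 37 C.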

The nature of assay [7]: A CellTox Green Cytotoxicity Assay to monitor cytotoxicity in HEK293 cells - 40 hour (AID 1224871). Also: nearly all actives have a fitted effect of over 45% in size. Also: potency is read from the fitted curve at half-maximal effect. The gist of the method: (§4)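 Fluorescence intensity, read at 0, 8, 16, 24, 32 and 40 h of compound treatment, reflected dye binding to DNA of dead HEK293 cells; compounds (23 nL, DMSO) were added 5 h after plating cells with reagent.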
Assay [8] is described as follows: qHTS RealTime-Glo MT Cell Viability Assay in HEK293 cells - 16 hour (AID 1224872). Also: nearly all actives have a fitted effect of over 50% in size. Also: potency is read from the fitted curve at half-maximal effect. The gist of the method:
as §2

A short description of assay [9]: qHTS RealTime-Glo MT Cell Viability Assay in HepG2 cells - 8 hour (AID 1224873). Also: nearly all actives have a fitted effect of over 55% in size. Also: potency is read from the fitted curve at half-maximal effect. The gist of the method: as §3
Assay [10] is described as follows: qHTS RealTime-Glo MT Cell Viability Assay in HEK293 cells - 40 hour (AID 1224874). Also: nearly all actives have a fitted effect of over 50% in size. Also: potency is read from the fitted curve at half-maximal effect. The following applies: RealTime-Glo luminescence; max response: stronger effect = lower value. The gist of the method:
(§5)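 Viable HEK293 cells reduce a cell-permeant prosubstrate; the product diffuses out and is consumed by NanoLuc in the medium to give light. Compounds went in after a 5 h incubation and plates were read over the treatment course.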

The nature of assay [11]: A CellTox Green Cytotoxicity Assay to monitor cytotoxicity in HepG2 cells - 16 hour (AID 1224876). Also: nearly all actives have a fitted effect of over 45% in size. Also: potency is read from the fitted curve at half-maximal effect. The gist of the method: (§6)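 Using 1536-well format, dye-containing HepG2 suspension was seeded, allowed 5 h at 37 C/5% CO2, dosed by pintool with compounds, positive and negative controls, and imaged for fluorescence across 40 h.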
Assay [12] in a line: qHTS RealTime-Glo MT Cell Viability Assay in HepG2 cells - 32 hour (AID 1224877). Also: nearly all actives have a fitted effect of over 55% in size. Also: potency is read from the fitted curve at half-maximal effect. The gist of the method: as §1
A short description of assay [13]: A CellTox Green Cytotoxicity Assay to monitor cytotoxicity in HepG2 cells - 40 hour (AID 1224879). Also: nearly all actives have a fitted effect of over 40% in size. Also: potency is read from the fitted curve at half-maximal effect. The gist of the method:
as §6

Assay [14] can be described thus: qHTS RealTime-Glo MT Cell Viability Assay in HEK293 cells - 0 hour (AID 1224880). Also: top concentration of the series differs between compounds; nearly all actives have a fitted effect of over 45% in size. The gist of the method:
as §5

Assay [15] in a line: A CellTox Green Cytotoxicity Assay to monitor cytotoxicity in HEK293 cells - 0 hour (AID 1224869). Also: nearly all actives have a fitted effect of over 50% in size. The gist of the method:
as §4

Assay [16] in a line: A CellTox Green Cytotoxicity Assay to monitor cytotoxicity in HEK293 cells - 24 hour (AID 1224875). Also: nearly all actives have a fitted effect of over 45% in size. The gist of the method: as §4
A short description of assay [17]: qHTS assay to identify small molecule agonists of the hypoxia (HIF-1) signaling pathway (AID 1224846; active = well fitted activation curve with a large enough effect in the signal ratio in the repeat runs, not every such curve was filed as active; the % refers to the signal ratio). The gist of the method: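 A low-serum medium (0.5% dialyzed FBS) holding 2,000 HRE-bla ME-180 cells per well is preincubated for 5 hrs, dosed with compounds by pintool, and kept a further 17 hrs at 37C, 5% CO2 before CCF4-AM FRET detection of beta-lactamase.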

Assay [18] is described as follows: qHTS assay to identify small molecule antagonists of the estrogen related receptor (ERR) signaling pathway from Tox21 library (AID 1224848). Also: nearly all actives have a fitted effect of over 50% in size. Also: potency is read from the fitted curve at half-maximal effect. In a few lines: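 Luminescent reporter read-out (ONE-Glo) from NTP's ERR cell line after 18 h treatment at 37 C with DMSO-dissolved Tox21 compounds; cells pre-plated 6 h beforehand at 2,000 per well.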
Assay [19] in a line: qHTS assay to identify small molecule agonists of the estrogen related receptor (ERR) signaling pathway from Tox21 library (AID 1224849; calls by dose curve; also: nearly all actives have a fitted effect of over 15% in size; also: potency is read from the fitted curve at half-maximal effect). The following applies: ERR reporter cell line, ONE-Glo luciferase, 18 h. In a few lines:
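Screening used an NTP-provided ERR luciferase cell line. Compounds in DMSO were added 6 h after seeding and left 18 h at 37 C before a 30 min ONE-Glo step and luminescence reading.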

Assay [20] can be described thus: A CellTox Green Cytotoxicity Assay to monitor cytotoxicity in HepG2 cells - 24 hour (AID 1224878). Also: nearly all actives have a fitted effect of over 45% in size. Also: potency is read from the fitted curve at half-maximal effect. The gist of the method:
as §6

Several values for one entry are separate records, joined by “and”; a condition that tells them apart may be missing. Equal entries are not always repeated. Records with an inconclusive call do not appear. Some structures have more than one record in an assay (separate samples or runs), and their calls can disagree. Activity calls are given as the source filed them. Unless noted, calls follow the shape of the dose curve; as a rule, active = well fitted curve in the direction sought with a large enough effect in the repeat runs; inconclusive = weak or mixed curves; inactive = no such curve, though single readings can be large; an effect the other way counts as inactive or inconclusive.
% is scaled to controls: 0 for no effect and ±100 for the full control effect.

Take `COP(=S)(OC)Oc1ccc([N+](=O)[O-])cc1`: the Potency result in assay [1], in [2], in [3], in assay [4], in assay [5] and in [6] was “inactive” in each case. For the same compound, the Potency result in assay [7], in assay [8], in [9], in assay [11], in assay [12] and in [13] was “inactive” throughout. Further, in [14], the Potency result is “inactive”. In addition, the max response in [10] was -19% (inactive) and -8.77% (inactive).

For the compound `Nc1cccnc1`, the Potency entry in assay [1], in assay [2], in assay [4], in [5], in assay [15] and in assay [6] was “inactive” throughout. Besides, the Potency result in [7], in [8], in assay [9], in assay [16], in assay [11] and in assay [12] was “inactive” in each case. Also, the Potency entry in assay [13] and in [14] was “inactive” throughout. The max response in assay [10] was 2.11% (inactive) and -8.29% (inactive).

For the compound `Nc1ccc(Cl)cc1N`, the Potency result in assay [2], in assay [3], in assay [18], in assay [4], in [6] and in assay [9] was “inactive” each time. Moreover, the Potency entry in assay [12] and in assay [14] was “inactive” in each case. Also, the compound was called inactive in assay [17]. In addition, the Potency was 8.31 µM [activator] (active) in assay [19]; 21.9 µM (active) in [7]; “inactive and 40.4 µM (active)” in assay [11]; “inactive and 21.9 µM (active)” in [20]; 10.2 µM (active) and 21.9 µM (active) in assay [13]. Besides, in assay [19] (at 92.4 µM (top of the series)), the activity change, positive = activation is 19.2% (active).

On to `C=CCc1ccc(OC)cc1`, for which the Potency entry in [1], in assay [2], in [4], in assay [5], in assay [15] and in assay [6] was “inactive” each time. In addition, the Potency result in [7], in assay [8], in [9], in assay [16], in assay [11] and in assay [12] was “inactive” each time. In addition, the Potency entry in assay [20], in [13] and in [14] was “inactive” each time. Besides, the max response in assay [10] was -1.64% (inactive) and 2.11% (inactive).

As for `C=CC(=O)OCCO`, the Potency entry in [1], in assay [3], in assay [4], in assay [5], in [15] and in assay [6] was “inactive” in each case. In addition, the Potency entry in assay [7], in [8], in [9], in assay [16], in assay [11] and in [12] was “inactive” in each case. For the same compound, the Potency result in assay [13] and in [14] was “inactive” throughout. For the same compound, the max response in assay [10] is 4.73% (inactive) and 14.7% (inactive).

As to `CN(C)C(=O)Nc1ccc(Cl)cc1`, the Potency entry in assay [1], in [2], in [4], in assay [5], in assay [15] and in assay [6] was “inactive” in each case. Also, the Potency result in [7], in [8], in assay [9], in [16], in [11] and in [12] was “inactive” throughout. In addition, the Potency result in assay [20], in assay [13] and in assay [14] was “inactive” in each case. The max response in [10] is -3.64% (inactive) and -10.5% (inactive).

With `O=C(O)C(F)(F)C(F)(F)C(F)(F)C(F)(F)C(F)(F)C(F)(F)C(F)(F)F`, the Potency entry in assay [2], in assay [3], in [4], in assay [5], in [15] and in [6] was “inactive” in each case. In addition, the Potency result in assay [7], in [8], in assay [9], in assay [16], in [11] and in [12] was “inactive” in each case. Further, the Potency entry in [20], in assay [13] and in assay [14] was “inactive” each time. For the same compound, in assay [17], the outcome was inactive. The max response in assay [10] was -9.47% (inactive) and 7.44% (inactive).

For the compound `CCc1cccc(CC)c1N(COC)C(=O)CCl`, the Potency in [1] was 47.4 µM (active). In addition, the Potency entry in [4], in [5], in assay [15], in assay [6], in assay [7] and in assay [8] was “inactive” in each case. The Potency result in assay [9], in assay [16], in [11], in assay [12], in [20] and in [13] was “inactive” in each case. In [14], the Potency entry is “inactive”. In addition, the max response in assay [10] was -25.5% (inactive).

As for `Oc1cc(Cl)c(Cl)cc1Cl`, the Potency entry in assay [1], in assay [2], in [4], in assay [5], in assay [6] and in assay [7] was “inactive” throughout. Besides, the Potency entry in [8], in assay [9], in assay [11], in assay [12], in assay [20] and in assay [13] was “inactive” throughout. Further, the Potency result in assay [14] is “inactive”. The Potency in [3] was 100 µM (active) and inactive. For the same compound, the max response in assay [10] is -18.2% (inactive) and -12.4% (inactive).

For `CCOCN(C(=O)CCl)c1c(C)cccc1CC`, the Potency was 51.9 µM (active) in assay [1]; 23 µM (active) and 27.3 µM (active) in [18]. In addition, the call in [17] was inactive. In addition, the activity change, positive = activation in [19] (at 92.4 µM (top of the series)) was -61% (inactive) and -71.1% (inactive). In addition, the Potency result in [4], in [5], in assay [15], in [6], in assay [7] and in assay [8] was “inactive” in each case. The Potency entry in assay [9], in [16], in [11], in assay [12], in assay [13] and in [14] was “inactive” each time. Besides, in [10], the max response was -23.6% (inactive) and -0.0681% (inactive).

As to `C=C(C)[C@H]1Cc2c(ccc3c2O[C@@H]2COc4cc(OC)c(OC)cc4[C@@H]2C3=O)O1`, the Potency entry in assay [1], in assay [2], in [15], in assay [7], in assay [16] and in assay [11] was “inactive” each time. The Potency result in [14] is “inactive”. Also, the Potency in [18] is 39.1 nM (active) and 9.7 nM (active) and 10.6 nM (active); in assay [4], 27.9 µM (active) and 27.5 µM (active); in assay [5] it was 55.7 nM (active) and 11 nM (active) and 47.7 nM (active); in assay [8] it was 88.2 nM (active) and 15.5 nM (active) and 107 nM (active); in [9] it was 24.5 µM (active) and inactive; in [10], 55.7 nM (active) and 11 nM (active) and 47.7 nM (active). Further, the Potency is 44.2 µM (active) and 27.5 µM (active) in assay [12]; 49.6 µM (active) and 38.9 µM (active) in assay [20]; 24.9 µM (active) and 24.5 µM (active) in assay [13]. Moreover, the activity change, positive = activation in assay [19] (at 42.5 µM (top of the series)) is -51.1% (inactive); in assay [19] (at 92.4 µM (top of the series)) it was -64.6% (inactive) and -64.1% (inactive).

Consider `Oc1c(Cl)c(Cl)c(Cl)c(Cl)c1Cl`, for which the Potency result in assay [1], in assay [2], in [4], in [5], in assay [6] and in assay [7] was “inactive” each time. The Potency entry in [8], in [9], in assay [16], in [11], in [12] and in [20] was “inactive” in each case. The Potency entry in assay [13] and in [14] was “inactive” each time. For the same compound, the Potency in assay [3] is 88 µM (active).

The values above are taken from PubChem BioAssay (Tox21).
